# TSG101-PTAP inh: blocks PTAP binding to human TSG101, validation. Potency, µM (doses to about 115 µM), most hits filed as inhibitors. Fluorescence polarization, FITC-PTAP peptide/Tsg101, 20 min. Q99816. 44,000 tested, under 10 active. AID 1347069; also: 0% is about no effect
# Target sequence (Q99816 whole entry, looked up): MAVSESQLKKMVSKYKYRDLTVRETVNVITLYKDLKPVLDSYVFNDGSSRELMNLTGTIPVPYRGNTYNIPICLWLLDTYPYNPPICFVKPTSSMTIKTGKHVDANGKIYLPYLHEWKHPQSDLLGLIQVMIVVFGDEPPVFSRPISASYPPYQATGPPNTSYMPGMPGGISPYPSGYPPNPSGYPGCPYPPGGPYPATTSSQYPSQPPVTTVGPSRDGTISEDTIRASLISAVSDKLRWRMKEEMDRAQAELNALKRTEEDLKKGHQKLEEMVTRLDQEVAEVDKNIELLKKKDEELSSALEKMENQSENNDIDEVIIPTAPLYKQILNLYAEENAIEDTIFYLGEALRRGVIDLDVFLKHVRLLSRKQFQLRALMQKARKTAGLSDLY
#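 Compounds pinned into 10 uM Tsg101 binding domain, then 50 nM FITC-PTAP peptide added in pH 7.5 HEPES buffer; FP read after 20 min, room temperature. Total S+P intensity flags fluorescent compounds; active cut-off <25 µM, efficacy <60%.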
# HTT-AS act: HTT-AS promoter activation; HEK293 HTT-AS promoter firefly luciferase reporter, 24 h; response scale: percent change from vehicle, -100% = no light; Potency, µM (highest dose often 57.5 µM), inactives show at the highest dose activity change, positive = activation, actives largely listed as activators; hit rate 0.24% among 48,000; also: nearly all actives have a fitted effect of over 55% in size
#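 HEK293 luciferase promoter-reporter cells (2,500/well) plated 24 h, then compounds added at up to 57.5 uM final for 24 h at 37 °C. Firefly luminescence by Dual-Glo, normalized to vehicle (0%) and zero RLU (-100%).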
# HTT promoter inh: inhibits huntingtin promoter activity; Potency, µM (series often up to 57.5 µM), for inactives: at the highest dose activity change, negative = inhibition, usual class: inhibitors; HEK293 HTT promoter firefly luciferase reporter, 24 h; AID 1508623; hit rate 0.93% among 48,000; also: nearly all actives have a fitted effect of over 50% in size
#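 Firefly luciferase readout (Dual-Glo, 10 min RT) after 24 h, 37 °C compound exposure (final up to 57.5 uM) of HEK293 reporter cells cultured 24 h beforehand; PTC124 at 50 uM final as control inhibitor; activity scaled vehicle 0%, zero RLU -100%.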
# FH mod: Identification of activators of human fumarate hydratase by quantitative high-throughput screening. AID 1347055, 2019. FH coupled MDH/diaphorase resazurin fluorescence, 15 min. Potency, µM (doses to about 79.9 µM), for the others: at the top dose activity change, negative = inhibition, actives largely listed as inhibitors. hit rate 0.22% among 54,000; also: % is scaled to controls: 0 for no effect and ±100 for the full control effect; the screen sought activators but most active calls are inhibition curves; nearly all actives have a fitted effect of over 45% in size
# An asterisk follows results filed as active; i = inactive; ? = inconclusive; · = no result given; ! = a repeat was not active; [ ] = dose if it differs, or a comment. Most compounds without a hit are left out; they make up all but 1.3% or so of the library. Calls follow the shape of the dose curve; as a rule, active = well fitted curve in the direction sought with a large enough effect; inconclusive = small, poorly fitted or top-dose-only effect, or another doubt; inactive = no such curve, though single readings can be large; an effect the other way counts as inactive or inconclusive. Potency is read from the fitted curve at half-maximal effect.
SMILES,TSG101-PTAP inh,HTT-AS act,HTT promoter inh,FH mod
CCc1ccc(CNC(=O)C2CCCN(c3nn4cc(-c5ccc(F)cc5)nc4s3)C2)cc1 (stereo unspecified),i,-72.5%,3.98µM*,-1.9%
CC1(C)CC2C3=CCC4C5(C)CCC(OC6OC(C(=O)O)C(O)C(O)C6OC6OC(CO)C(O)C(O)C6OC6OC(CO)C(O)C(O)C6O)C(C)(CO)C5CCC4(C)C3(C)CCC2(C)C(OC2OCC(O)C(OC3OC(CO)C(O)C(O)C3O)C2O)C1O (stereo unspecified),·,·,·,3.9%[13.5 µM]
CCOc1ccc(S(=O)(=O)N(C(=O)c2ccncc2)c2ccc3oc(C)c(C(=O)OC)c3c2)cc1,i,-71.7%,2µM*,?
C[C@H](Cc1ccccc1)Nc1ncnc2c1ncn2[C@@H]1O[C@H](CO)C(O)[C@H]1O (stereo partly specified),·,·,·,-8.4%[53.3 µM]
Cc1cc(NC(=O)CN(C)S(=O)(=O)c2ccc3c(c2)CCCC(=O)N3)ccc1Br,i,-49.7%,25.1µM*,-13.7%
NNCCc1ccccc1,·,3.98µM*!,-7.1%,-7.5%[53.3 µM]
OCC(O)CCO/N=C1/C(c2c(O)[nH]c3ccccc23)=Nc2ccccc21 (stereo unspecified),·,·,·,-4.3%
COc1cccc(CN2CCc3nc(N4CCN(C)CC4)ncc3C2)c1,i,-14.2%,-15.2%,14.8%
Cn1c(SCc2ccc(F)cc2)nc2ccc(C(=O)NCc3ccc(F)cc3)cc21,i,-61.6%,25.1µM*,-11.8%
CN(C)c1nc(NC2CCC(NCCc3ccc(Br)cc3OC(F)(F)F)CC2)nc2ccccc12 (stereo unspecified),·,·,·,-9.1%
COc1ccc(S(=O)(=O)N(C(=O)c2ccncc2)c2ccc3oc(C)c(C(C)=O)c3c2)cc1,i,-50.8%,14.1µM*,-9.5%
COc1cccc(NC(=O)CSc2nnc(-c3cccc(OC)c3)o2)c1,i,14.1µM*,60.4%,-20.0%
COc1ccc(NC(=O)CSc2nnc(-c3ccc(C)cc3)o2)cc1,i,-7.0%,1.0%,-21.9%
CCCNC(=O)c1cnn2c(C)c(Cc3c(C)cc(C)cc3C)c(C)nc12,i,-47.4%,5.01µM*,-12.6%
COc1ccc(OC)c(NS(=O)(=O)c2ccc3c(c2)CCCN3C(=O)C2CCC2)c1,i,-13.6%,?,-6.0%
c1ccc(N2CCN(c3ncnc4c3nc3n4CCCC3)CC2)cc1,i,-64.6%,12.6µM*,-4.3%
COc1ccc(C(=O)Nc2ccc(-c3nc4ccccc4s3)cc2C)cc1Cl,i,1µM*,56.8%,4.7%
Cc1ccc(NS(=O)(=O)c2ccc3c(c2)CCCN3C(=O)C2CCC2)cc1Cl,i,-28.3%,22.4µM*,?
CC(C)Oc1ccc(CNC(=O)c2ccc3nc(SCc4ccc(F)cc4)n(C)c3c2)cc1,i,-20.3%,?,-0.9%
CCCC(=O)N(c1ccc2oc(C)c(C(C)=O)c2c1)S(=O)(=O)c1ccc(C)cc1,i,-28.8%,-24.0%,-19.6%
O=C1Nc2ccc(I)cc2/C1=C/c1cc(Br)c(O)c(Br)c1,·,·,·,28.2µM*
COc1ccc(NS(=O)(=O)c2cc(Br)cc3c2N(C(=O)C2CC2)CC3)cc1OC,i,-43.9%,5.62µM*,4.0%
CCCCCc1ccc(/C=C/[C@H](O)[C@@H](CO)NC)cc1,·,·,·,-2.5%
Oc1ccc(-c2cnc3ccc(NCc4ccco4)nn23)cc1,·,·,·,-6.8%
CCOc1ccc(CNC(=O)C2CCCN(c3nn4cc(-c5ccc(F)cc5)nc4s3)C2)cc1 (stereo unspecified),i,-62.3%,?,-3.6%
SMILES,TSG101-PTAP inh,HTT-AS act,HTT promoter inh,FH mod
Nc1nc(Nc2ccc3c(c2)CCC(N2CCCC2)CC3)nn1-c1cc2c(nn1)-c1ccccc1CCC2 (stereo unspecified),·,·,·,-11.3%
C[C@@H](Nc1cc(F)cc(F)c1)c1cc(C(=O)N(C)C)cc2c(=O)cc(N3CCOCC3)oc12,·,·,·,3.1%
O=C(CCn1cnc2onc(-c3ccc(F)cc3)c2c1=O)Nc1ccc(F)c(Cl)c1,i,-75.2%,22.4µM*,-25.4%
CC(O)(C(=O)C1CC1(CO)COC1OC(CO)C(O)C(O)C1O)C1C(O)CC2C3CC=C4CC(O)CC(O)C4(C)C3C(O)CC21C (stereo unspecified),·,·,·,0.3%[20.6 µM]
NC(=O)Nc1cc(-c2ccc(CN3CCOCC3)cc2)sc1C(N)=O,·,21.7µM*,24.1%,-0.4%[53.3 µM]
Cc1oc(-c2ccc(C(=O)N(C)Cc3ccccc3)cc2)nc1CN1CCc2ccccc21,i,-52.1%,8.91µM*,-25.4%
CCOC(=O)c1c(C)oc2ccc(N(C(=O)c3ccncc3)S(=O)(=O)c3ccc(F)cc3)cc12,i,-34.3%,?,-21.1%
CCCCC(=O)Oc1ccc2oc(-c3ccc(OC)cc3)cc(=O)c2c1,i,2µM*,89.0%,4.4%
Cc1cc(C)c(NC(=O)CN(C)S(=O)(=O)c2ccc3c(c2)CCC(=O)N3)c(C)c1,i,-0.4%,-5.9%,-7.4%
Cc1nn(C(C)C(=O)N2CCN(c3ccc(Cl)cc3)CC2)c(=O)c2cc3occc3n12 (stereo unspecified),i,-55.7%,25.1µM*,-23.7%
O=c1[nH]c([C@@H]2CCCN2)nc2c1oc1ccc(Cl)cc12,·,·,·,14.1%
COc1ccc(Cl)cc1Nc1sc(C(=O)c2ccccc2)c(N)c1C(=O)Nc1ccccc1,i,-29.1%,28.2µM*,-17.5%
COc1ccc(NS(=O)(=O)c2ccc3c(c2)CCCN3C(=O)C2CCC2)cc1OC,i,-29.3%,1.78µM*,-15.2%
CCCc1nnc(NC(=O)Nc2ccccc2Cl)s1,i,3.55µM*,47.5%,-3.5%
COc1ccccc1Nc1ncc2c(n1)CCN(CC(C)C)C2,i,12.6µM*,28.6%,0.8%
NC1[C@H]2CN(c3nc4c(cc3F)c(=O)c(C(=O)O)cn4-c3ccc(F)cc3F)C[C@@H]12 (stereo partly specified),·,31.6µM*,68.8%,-5.1%[53.3 µM]
CCOc1cc(C(Nc2cc(C)ccn2)c2ccc3cccnc3c2O)ccc1OC (stereo unspecified),i,-39.1%,35.5µM*,19.8%
CC(=O)c1c(C)oc2ccc(N(C(=O)c3ccncc3)S(=O)(=O)c3ccc(C)cc3C)cc12,i,-44.7%,28.2µM*,-30.7%
CCOC(=O)Cc1ccc(NC(=O)n2ncc3c(C)cccc32)cc1,i,·,·,·
COc1ccccc1Nc1ncc2c(n1)CCN(Cc1cc(F)cc(F)c1)C2,i,-15.0%,?,-14.6%
COc1cccc(-c2nc(SCC(=O)Nc3ccc4c(c3)OCCO4)c(-c3ccccc3)[nH]2)c1,i,-5.6%,?,39.8µM*
Cc1cccc(NC(c2cccc(Cl)c2)c2ccc3cccnc3c2O)n1 (stereo unspecified),i,-38.5%,10µM*,-9.4%
